# HePTP inh: inhibitors of human HePTP phosphatase, primary screen, biochemical, absorbance, leukemia target | AID 521, 2006 | actives 0.64% (n = 110,000) | inhibition, % at 20 µM | Tyrosine-protein phosphatase non-receptor type 7 (Homo sapiens), P35236 | recombinant HePTP phosphatase activity, OD absorbance; in the data active = inhibition above about 50%;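 note: plate controls were vehicle for no effect and reference inhibitor for full effect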
# FXIIa inh mix: human factor XIIa inhibitors, primary screen, biochemical, pooled compound mixtures, fluorogenic substrate; Coagulation factor XII (Homo sapiens), P00748; purified FXIIa; inhibition, % at 5 µM; actives 0.2% (n = 62,000); AID 684, 2007;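 note: 0% = enzyme without compound and 100% = no enzyme blank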
# TNAP act DEA: human TNAP enzyme activators, primary screen, biochemical, luminescent, intermediate phosphate acceptor level; Alkaline phosphatase, tissue-nonspecific isozyme (Homo sapiens), P05186; purified TNAP, CDP-star luminescence, 100 mM DEA, 30 min; hits give high values; scale: 0 levamisole-inhibited, 1 vehicle-only enzyme; activation factor at 20 µM; 64,000 tested, under 10 active;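 active = activation factor of at least 2 at 20 µM, relative to controls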
# Target sequence (P05186 whole entry, looked up): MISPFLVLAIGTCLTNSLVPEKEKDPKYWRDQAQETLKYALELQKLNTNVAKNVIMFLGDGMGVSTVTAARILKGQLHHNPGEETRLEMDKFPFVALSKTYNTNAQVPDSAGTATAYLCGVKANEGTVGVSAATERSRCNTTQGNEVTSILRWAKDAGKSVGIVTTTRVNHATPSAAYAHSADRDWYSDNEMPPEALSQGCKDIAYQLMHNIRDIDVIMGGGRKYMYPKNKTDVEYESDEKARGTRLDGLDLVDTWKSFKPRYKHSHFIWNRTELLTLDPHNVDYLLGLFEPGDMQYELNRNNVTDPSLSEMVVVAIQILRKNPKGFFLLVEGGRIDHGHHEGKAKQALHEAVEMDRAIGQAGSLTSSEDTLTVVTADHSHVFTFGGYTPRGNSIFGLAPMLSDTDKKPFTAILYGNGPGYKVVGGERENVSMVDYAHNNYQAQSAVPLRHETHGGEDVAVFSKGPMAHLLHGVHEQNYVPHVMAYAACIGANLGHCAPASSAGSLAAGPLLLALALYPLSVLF
# FXIa mix inh: FXIa protease inhibitors in compound pools, primary screen, biochemical, 10-compound mixtures | inhibition, % at 5 µM | purified FXIa, fluorogenic substrate, pooled mixtures | AID 680, 2007 | actives 0.19% (n = 62,000) | Coagulation factor XI (Homo sapiens), P03951;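 note: each value is inhibition by a whole ten-compound pool holding the compound; 0% = enzyme with no mixture and 100% = wells lacking enzyme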
# Calb biofilm kill: clotrimazole potentiators killing Candida biofilms, primary screen, with clotrimazole, Alamar Blue; AID 834, 2007; inhibition, % at 6 µM; actives 0.14% (n = 85,000); C. albicans biofilm + clotrimazole;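 active = inhibition above 20%; inactive = inhibition below 20%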;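 note: preformed 24 hr biofilms exposed to compound for 48 hr; 0% = biofilm without compound and 100% = blank killed by clotrimazole plus chlorhexidine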
# D1 mod: D1 CRE-luciferase signal change, two-sided – cell-based, HEK293 D1, dopamine EC30, D1 allosteric modulator project, primary screen; D(1A) dopamine receptor (Homo sapiens), P21728; actives 5.9% (n = 58,000); AID 641, 2007; dopamine EC30 potentiation; actives deviate in either direction; B-score at 10 µM;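 active = luminescence count or its row- and column-corrected plate score outside the 99.7% band of the plate's sample wells, on either side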
# Starred values were filed as active, the others as inactive; · = no result given. The entries come from a sample that favours hits as a whole. Cut-off read from the data, not from the text of the source, unless noted: active = inhibition above about 20% (passing the limit was not always enough); inactive = the rest.
SMILES,HePTP inh,FXIIa inh mix,TNAP act DEA,FXIa mix inh,Calb biofilm kill,D1 mod
Cc1ccc(-c2nnc(SCC(=O)Nc3ccc(F)cc3)o2)cc1,4,·,·,·,·,·
Clc1ccccc1-c1nc(-c2cccnc2)no1,5,0,0.9,4,7,-1.5*
C1=CC2CC1CC2CN1CCN(c2ccccc2)CC1 (stereo unspecified),4,-5,0.8,0,8,-4.6*
CCN(CC)c1ccc2c(c1)CCCN2,3,7,1,1,·,-3.4*
Cn1ccnc1SCC(=O)Nc1ccc2ccccc2c1,6,9,0.9,9,9,-6.6*
CCN1C=CC(=C2C(=O)c3ccccc3C2=O)C=C1,-5,4,1,7,11,-8.8*
CC(C)OC(=O)c1c(-c2ccc(Br)cc2)csc1NC(=O)CCC(=O)O,8,·,·,·,·,·
COc1ccccc1/C=N/NC(=O)C1CC(=O)N(c2ccccc2)C1 (stereo unspecified),-2,·,·,·,·,·
CC1CCc2nc(NC(=O)C3CCCO3)sc2C1 (stereo unspecified),5,31,1,3,4,-4.6*
Cc1oc(-c2nc3ccccc3n2C)cc1C(=O)c1ccccc1,9,4,0.9,16,-2,-3.8*
CC(C)NC(=O)CN(CCc1ccccc1)S(C)(=O)=O,6,22*,0.9,10,4,-0.6
Cc1ccc(C(C)(C)C)c(OCC(=O)O)c1,4,·,·,·,·,·
CN(Cc1ccccc1)c1nc2c(c(=O)[nH]c(=O)n2C)n1CCSc1ncccn1,·,·,·,·,7,·
O=C(Nc1ccc(-c2nc3cc(Cl)cc(Cl)c3o2)cc1)c1cccc([N+](=O)[O-])c1,7,·,·,·,·,·
Cc1ccc(/C=C2/SC(=S)N(C(C)C(=O)O)C2=O)cc1 (stereo unspecified),1,·,·,·,·,·
CCn1cc(C(=O)Nc2cccc(C(=O)OC)c2)c(=O)c2ccc(C)nc21,9,-1,0.9,8,3,0.17
Cc1ccc(C)c(NC2=NC3(CCCCC3)N=C(N)N2)c1,·,·,·,·,-3,-6*
Cc1cccc(-n2ncc3c(NCCc4ccc(S(N)(=O)=O)cc4)ncnc32)c1,3,2,0.9,4,10,-6.9*
COc1ccc(CNC(=O)CN(c2c(C)n(C)n(-c3ccccc3)c2=O)S(=O)(=O)c2ccccc2)cc1,6,·,·,·,·,·
CCC1=NN2C(=N)/C(=C/c3ccc(-c4cccc([N+](=O)[O-])c4)o3)C(=O)N=C2S1,0,·,·,·,·,·
Cc1cc(NC(=O)Nc2cc(C)nn2-c2ccccc2)n(-c2ccccc2)n1,1,11,1,4,3,0.042
Cc1cccc(N2C(=O)/C(=C/c3ccccc3[N+](=O)[O-])SC2=S)c1C,0,·,·,·,·,·
C=CCN1C(=O)/C(=C\c2ccc(N(CC)CC)cc2O)SC1=S,20,·,·,·,·,·
CCOc1ccc(N2C(=O)NC(=O)/C(=C\c3ccc(Br)o3)C2=O)cc1,93*,·,·,·,·,·
COc1ccc(N2CC(C(=O)Nc3ccccc3C(=O)NCc3ccco3)CC2=O)cc1 (stereo unspecified),3,5,0.9,4,0,0.057
SMILES,HePTP inh,FXIIa inh mix,TNAP act DEA,FXIa mix inh,Calb biofilm kill,D1 mod
O=C1OC(c2ccc(Oc3ccccc3)cc2)=C/C1=C/c1ccco1,101*,·,·,·,·,·
Cc1ccc2nsnc2c1S(=O)(=O)N1CCN(CCc2ccccc2)CC1,12,6,0.9,8,4,-4.7*
COc1ccc(-c2nc(N)ncc2Oc2ccccc2Br)c(O)c1,4,-9,1,9,8,14*
O=C(Nc1ccc(Br)cn1)c1ccccc1F,4,·,·,·,·,·
O=C(O)c1ccccc1C(=O)N1CCN(c2cccc(Cl)c2)CC1,9,3,0.9,3,6,·
C=CCOc1ccc2c(C)cc(=O)oc2c1I,104*,·,·,·,·,·
Cc1cc(C)cc(-n2c(C)cc(/C=N/NC(=O)c3cccnc3)c2C)c1,10,·,·,·,·,·
COc1ccc2c(c1)C(=O)N(c1ccccc1)C(=O)C2,·,·,·,·,2,·
COc1nc(C)ccc1-c1noc(-c2ccccn2)n1,-4,2,0.9,-42,7,-4.1*

# Source: PubChem (several laboratories)
